Most compounds without a hit are left out; they make up all but 18% or so of the library.
IL-1B inflam inh = blocks inflammasome-driven IL-1 beta release | THP-1 LPS/ATP IL-1B secretion, AlphaLISA, 16 h; stronger effect = lower value | activity change, % at 57.5 µM | 4.7% of 360,000 active; in the data active means activity change below about -50%; inconclusive means mostly about -30% to -49%; further: on the % scale 0 is the no-effect control and ±100 the full control effect
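Secreted IL-1B measured by AlphaLISA bead assay after 16 h compound exposure of THP-1 cells; compounds (final up to 57.5 uM) added 1 h before LPS (250 ng/mL) and ATP (1.25 mM) stimulation; lower signal means less secretion.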
HepG2 tox = kills HepG2 cells in TGF-b inhibitor counter-screen | 0.76% of 410,000 active | Potency, µM (highest dose often 46.1 µM), for inactives: at the top dose activity change, negative = cytotoxicity, usual class: cytotoxic | HepG2 CAGA-GFP viability, ATP luminescence, 18 h | AID 588856; further: potency means the concentration at half of the fitted maximal effect
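CellTiter-Glo luminescence gave cytotoxicity after 18 hours at 37 degrees C. The cells were HepG2 CAGA-GFP in 1% FBS DMEM, stimulated with 500 pg/mL TGF-beta after compound addition. %Activity was normalised to no-cell wells (complete cell-killing) and DMSO (no toxicity), and curves were fitted and classified.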
TGFb inhibitor = inhibitors of TGF-b signaling. HepG2 CAGA-GFP TGF-b/SMAD3 reporter, GFP fluorescence, 18 h; TGF-beta stimulated, 500 pg/mL final. Potency, µM (highest dose often 46.1 µM), without a hit: at the top dose activity, negative = inhibition, usual class: inhibitors. 1.2% of 410,000 active; further: potency means the concentration at half of the fitted maximal effect; on the % scale 0 is the no-effect control and ±100 the full control effect; nearly all actives have a fitted effect of over 65% in size
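Inhibition of TGF-beta-driven CAGA-GFP reporter expression in HEPG2 cells is measured by cellular GFP fluorescence after 18 h stimulation with 500 pg/mL recombinant TGF-beta in 1% FBS medium at 37 degrees C.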
TDP1 cell CPT = DT40-hTDP1 cell growth loss with CPT; chicken DT40 Tdp1-/-;hTDP1 cells + 20 nM CPT, ATP luminescence, 48 h; Potency, µM (top dose mostly 46.2 µM), inactives show at the highest dose activity change, negative = growth inhibition, usual class: inhibitors; 12% of 420,000 active; AID 686979; further: potency means the concentration at half of the fitted maximal effect; on the % scale 0 is the no-effect control and ±100 the full control effect; nearly all actives have a fitted effect of over 55% in size
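Chicken DT40 Tdp1-/- cells complemented with human TDP1, 400 cells/well, exposed to compounds plus 20 nM camptothecin for at least 48 h at 37 C; viability read as ATP content by CellTiter-Glo luminescence.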
TDP1 cell noCPT = qHTS for Inhibitors of human tyrosyl-DNA phosphodiesterase 1 (TDP1): qHTS in cells in absence of CPT; DT40 Tdp1-/- hTDP1 cells, no CPT, ATP luminescence, 48 h; Potency, µM (series often up to 46.2 µM), without a hit: top-dose activity change, negative = growth inhibition, usual class: inhibitors; 15% of 420,000 active; AID 686978, 2013; further: potency means the concentration at half of the fitted maximal effect; on the % scale 0 is the no-effect control and ±100 the full control effect; nearly all actives have a fitted effect of over 55% in size
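Compound effects on proliferation are scored in DT40 Tdp1-/-;hTDP1 cells in the absence of CPT. ATP levels (CellTiter-Glo luminescence) are recorded after a ≥48 hr, 37 °C incubation.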
TDP1 inh = inhibitors of human tyrosyl-DNA phosphodiesterase TDP1; Q9NUW8; recombinant TDP1, AlphaScreen DNA substrate cleavage; Potency, µM (top dose mostly 130 µM), without a hit: at the highest dose activity change, negative = inhibition, most hits filed as inhibitors; 0.28% of 350,000 active; AID 485290; further: potency means the concentration at half of the fitted maximal effect; on the % scale 0 is the no-effect control and ±100 the full control effect; nearly all actives have a fitted effect of over 40% in size
Target sequence (Q9NUW8 whole entry, looked up): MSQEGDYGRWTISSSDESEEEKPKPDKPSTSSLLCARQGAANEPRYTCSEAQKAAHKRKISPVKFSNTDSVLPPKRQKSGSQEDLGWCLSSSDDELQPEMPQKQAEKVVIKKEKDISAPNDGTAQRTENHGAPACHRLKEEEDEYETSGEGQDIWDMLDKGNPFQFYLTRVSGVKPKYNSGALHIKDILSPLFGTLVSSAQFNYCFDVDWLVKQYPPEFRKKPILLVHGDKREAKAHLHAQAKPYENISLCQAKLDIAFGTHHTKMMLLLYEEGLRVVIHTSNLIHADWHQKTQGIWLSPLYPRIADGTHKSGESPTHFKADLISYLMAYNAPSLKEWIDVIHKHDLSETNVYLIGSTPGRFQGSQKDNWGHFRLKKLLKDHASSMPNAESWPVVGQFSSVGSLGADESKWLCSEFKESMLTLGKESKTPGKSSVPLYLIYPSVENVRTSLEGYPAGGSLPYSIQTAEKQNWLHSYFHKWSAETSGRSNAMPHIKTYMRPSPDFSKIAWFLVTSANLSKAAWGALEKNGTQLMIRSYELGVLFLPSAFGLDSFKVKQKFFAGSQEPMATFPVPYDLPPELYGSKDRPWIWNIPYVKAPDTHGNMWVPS
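Compounds were preincubated with Tdp1 (1 nM final) for 15 min at room temperature before substrate (15 nM final) started a 5 min reaction; beads (10 ug/ml final) were then added for 10 min before AlphaScreen detection.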
* hit, by the source's call; u = inconclusive; x = not tested or not shown; [ ] = another dose, or the depositor's remark. Unless noted, the call rests on the fitted dose curve; in most records, active means well fitted curve in the direction sought with a large enough effect; inconclusive means small, poorly fitted or top-dose-only effect, or another doubt; inactive means no such curve, though single readings can be large; an effect the other way counts as inactive or inconclusive.

SMILES	IL-1B inflam inh	HepG2 tox	TGFb inhibitor	TDP1 cell CPT	TDP1 cell noCPT	TDP1 inh
CCOC(=O)Cc1c(C)nc2c(-c3ccc(Cl)cc3)c(C(F)(F)F)nn2c1C	x	-15%	-10%	23µM*	23µM*	-8%
Cc1nc2c(-c3ccc(F)cc3)c(C)nn2c(C)c1CCC(=O)Nc1ccccc1	-12	0%	-4%	u	u	x
CN1CCN(CCNC(=O)Nc2ccccc2C(F)(F)F)CC1	11	27%	2%	6%	2%	-4%
Cc1cc(C)nc(NC(=O)CN2C(=O)c3ccccc3S2(=O)=O)n1	12	-20%	0%	4%	-10%	1%
COc1ccc(Br)cc1CN(C)CC(=O)Nc1cccc(S(N)(=O)=O)c1	17	-15%	-2%	1%	-28%	2%
C=CCc1c(C)nc(C)nc1N/N=C/c1ccc([N+](=O)[O-])cc1	37	-8%	-2%	u	16µM*	6%
CCN(CC)S(=O)(=O)c1cccc(NC(=O)CSc2nc3ccccc3[nH]2)c1	-57*	-18%	-14%	23µM*	16µM*	-5%
CCOC(=O)c1cc(-c2ccc(OC)cc2)n(CCC(=O)NC2CCN(Cc3ccccc3)CC2)c1C	-4	-78%	u	u	21µM*	4%
O=C(NCC1CCCO1)c1ccc(Oc2ccc([N+](=O)[O-])cc2Cl)cc1 (centres undefined)	9	-8%	-4%	-1%	11%	0%
O=[N+]([O-])c1cccc(Cl)c1N1CCOCC1	11	0%	0%	u	-26%	1%
COc1ccccc1NS(=O)(=O)c1cccc(C(=O)N/N=C/c2c(C)nn(-c3ccccc3)c2N2CCCC2)c1	-2	-21%	0%	21µM*	21µM*	5%
Cc1ccc(NC(=O)CSc2nc(N)c3c4c(sc3n2)CSC(C)(C)C4)cc1	-30	3%	u	23µM*	16µM*	6%
CCOC(=O)C1=C(C)NC(C)=C(C(=O)OCC)C1c1ccc(OC)c(OC)c1	-3	-72%	u	u	u	x
O=C(Nc1cccc(NC(=O)c2cccs2)c1)c1ccc2c(c1)OCO2	-77*	-6%	-9%	u	12µM*	2%
COc1cc(OC)c(C(=O)CCCCN2CCC3(CC2)NC(=O)NC3=O)cc1NS(=O)(=O)c1ccc(C(F)(F)F)cc1	x	x	x	u	u	9%
O=C(Nc1ccccc1)C1=C(N2CCOCC2)/C(=C/c2cccnc2)CC1	-25	-18%	-14%	-5%	-13%	-5%
COc1cc(CN2CCCC(C(=O)Nc3ccccc3Oc3cccnc3)C2)ccc1F (centres undefined)	7	-22%	-1%	u	16µM*	6%
NC(=O)c1ccc(O)c2ncccc12	x	x	x	x	x	0%
CSc1ccc(C(O)c2ncc(-c3cccc(F)c3)[nH]2)cc1 (centres undefined)	0	-2%	6%	15µM*	u	x
C/C(CC1CC2=C(CC1(C)C)C(C)(C)CCC2)=N\NC(N)=S (centres undefined)	-74*	11µM*	7.9µM*	6.5µM*	5.8µM*	7%
CSc1ccc(CCNC(=O)Cn2ccc3cc(S(=O)(=O)N4CCCCCC4)ccc32)cc1	x	-17%	-8%	15µM*	u	0%
CCCCc1c(CCC)c(=N)c2ccccc2n1C	-77*	-10%	-26%	23µM*	5.2µM*	-4%
O=C(c1ccccc1)N1CCN=C1SCc1ccc([N+](=O)[O-])cc1	-8	-1%	-16%	u	u	5%
COc1ccc(NC(=O)C2CCC(CNS(=O)(=O)c3ccc(Br)s3)CC2)cc1OC (centres undefined)	x	-40%	u	3%	-16%	2%
Cc1ccc(Cl)cc1N1CCN(C(=O)c2ccc(NC(=O)c3nsc4ccccc34)cc2)CC1	x	-39%	14%	u	18µM*	3%
SMILES	IL-1B inflam inh	HepG2 tox	TGFb inhibitor	TDP1 cell CPT	TDP1 cell noCPT	TDP1 inh
CCSc1nc(N2CCCCC2)c2c(c1C#N)CCCC2	35	7%	2%	u	16µM*	2%
CNS(=O)(=O)c1cc2c3c(cccc3c1)C(=O)NC2=O	-10	7%	2%	18µM*	23µM*	3%
CN(Cc1ccccc1)C(=O)c1ccc2c(c1)N(Cc1ccc(Cl)cc1)C(=O)c1ccccc1S2=O (centres undefined)	x	4%	0%	16µM*	16µM*	5%
COc1ccc(O)c(CN2CCOc3c(cc(-c4cccc(OC)n4)cc3OC)C2)c1	x	x	x	-3%[9.04 µM]	u	x
CCOC(=O)c1cn2ccc(C)cc2n1	2	1%	1%	u	u	-2%
CC(=O)Nc1ccc(Nc2nc(-c3c(C)nc4ccccn34)cs2)cc1	u	-110%	u	1µM*	0.82µM*	x
COc1ccccc1N1CCN(S(=O)(=O)c2c(C)nc3sc(C)c(C)n3c2=O)CC1	x	-6%	-17%	21µM*	21µM*	-8%
CCc1cccc2c1Sc1ccccc1CC2N1CCNCC1 (centres undefined)	-93*	-134%	u	16µM*	16µM*	x
CCOC(=O)C1=C(N2CCCCC2)c2cc3c(n2C1=O)CCCC3	0	-19%	-9%	u	9.2µM*	12%
Cc1ccc(-c2nn(-c3ccccc3)cc2/C=N/O)cc1	-81*	-53%	u	21%	-13%	x

Assay outcomes from PubChem.
